Results: PubChem BioAssay (NCATS)
Records with an inconclusive call do not appear. Active and inactive are the calls of the source. Unless noted, the call rests on the fitted dose curve; in most records, active means well fitted curve in the direction sought with a large enough effect; inconclusive means small, poorly fitted or top-dose-only effect, or another doubt; inactive means no such curve, though single readings can be large; an effect the other way counts as inactive or inconclusive.

Legend:
[1] = qHTS for Activators of Parkin Expression: LOPAC Validation Assay (FLuc Reporter) (AID 720573;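 further: 0% = DMSO and 100% = positive control compounds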)
In short: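 Neuronal cell line stably expressing FLuc/NLuc coincidence reporter under the Parkin promoter, 1,500 cells/well, dosed 24 h after seeding in 7-point series for 24 h at 37 C. FLuc luminescence read; normalized to DMSO and positive control (100%).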

[2] = target: T1, Hexokinase-4 (Homo sapiens) + Glucokinase regulatory protein (Homo sapiens) (UniProt P35557+Q14397); assay: qHTS assay for inhibitors of recombinant human GCK-GKRP interaction: Diaphorase-coupled assay (AID 743205)
In short: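 Compounds pre-incubated 20 min with substrate, then 10 nM GST-GCK with 10 nM FLAG-GKRP added. GCK activity coupled via G6PDH and diaphorase to resorufin (5 mM glucose, 0.4 mM ATP, 0.15 mM NADP+, pH 7.6), read kinetically over 30 minutes at Ex 525/Em 590 nm.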

[3] = target: T1, Hexokinase-4 (Homo sapiens) + Glucokinase regulatory protein (Homo sapiens); assay: qHTS assay for inhibitors of recombinant human GCK-GKRP interaction: ADP-Glo assay (AID 743206);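 further: plate controls were DMSO plus enzyme for no effect and no enzyme for full effect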
In short: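 GST-GCK and FLAG-GKRP (15 nM each in the dispensed mix, with 2 uM S6P) react with 0.4 mM ATP and 5 mM glucose (final) in Hepes pH 7.6 for 60 min at room temperature. ADP is measured by ADP-Glo luminescence.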

[4] = target: T1, Hexokinase-4 (Homo sapiens) + Glucokinase regulatory protein (Homo sapiens); assay: qHTS assay for inhibitors of recombinant human GCK-GKRP interaction: HTRF assay (AID 743207);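 further: 0% = DMSO with GCK present and -100% = DMSO wells lacking GCK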
In short: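 HTRF binding of 5 nM GST-GCK and 5 nM FLAG-GKRP with 2 uM S6P in pH 7.1 Hepes buffer (MgCl2, KCl, DTT, Tween 20, BSA). Anti-FLAG XL665 and anti-GST donor added, 60 min at room temperature; 665/615 nm read, normalized to with- and without-GCK controls.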

[5] = target: Atrial natriuretic peptide receptor 1 (Homo sapiens) (UniProt P16066); assay: Natriuretic polypeptide receptor (hNpr1) antagonism - Pilot screen (AID 1347049; calls by dose curve;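 further: agonist-evoked cGMP luminescence read 20 min after hNppA addition; series mostly up to about 58 µM; on the % scale 0 is the no-effect control and ±100 the full control effect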)
In short: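 Readout is cGMP-driven firefly luciferase luminescence in HEK293 cells carrying hNpr1 and a PDE5-domain GloSensor, read before and 20 min after 0.1 nM hNppA stimulation. Cells had 2% substrate reagent for 2 h and test compound for 30 min.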

[6] = target: Atrial natriuretic peptide receptor 2 (Homo sapiens) (UniProt P20594); assay: Natriuretic polypeptide receptor (hNpr2) antagonism - Pilot subtype selectivity assay (AID 1347050; calls by dose curve; further: on the % scale 0 is the no-effect control and ±100 the full control effect)
In short: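 Pilot selectivity screen against hNpr2: HEK293 cGMP-sensor cells are treated with LOPAC1280 compounds, then with hNppC peptide at 1 nM final. The cGMP-driven luminescence change over 20 min at room temperature is the read-out.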

[7] = NS1 protein of Zika virus - qHTS assay to identify small molecule inhibitors in human HEK 293 cells (AID 1347053);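 further: series mostly up to about 46 µM; plate controls were infected untreated cells for no effect and uninfected cells for full effect; nearly all actives have a fitted effect of over 55% in size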
In short: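 Inhibition of NS1 expression was scored in HEK 293 cells given compound 1 h ahead of MR766 virus (MOI = 0.5). Following 24 h at 37 C, two anti-NS1 antibodies generated a TR-FRET signal, scaled between uninfected and infected controls.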

[8] = target: T2, Tyrosine-protein phosphatase non-receptor type substrate 1 (Homo sapiens) + Leukocyte surface antigen CD47 (Homo sapiens) (UniProt P78324+Q08722); assay: CD47-SIRPalpha protein protein interaction - LANCE assay qHTS validation (AID 1347057; active means well fitted curve in the direction sought with a large enough effect in the signal ratio, with a control signal flat, not every such curve was filed as active; the % refers to the signal ratio; further: series mostly up to about 38 µM; 0% is about no effect)
In short: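 First, His-tagged CD47 and Eu-labelled anti-His antibody met the compound for 30 min; next, site-specifically biotinylated SIRPalpha was added for 30 min; finally streptavidin-APC was added before reading the TR-FRET ratio.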

[9] = target: T2, Tyrosine-protein phosphatase non-receptor type substrate 1 (Homo sapiens) + Leukocyte surface antigen CD47 (Homo sapiens); assay: CD47-SIRPalpha protein protein interaction - Alpha assay qHTS validation (AID 1347059);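 further: bead proximity luminescence from CD47 binding SIRPalpha after compound preincubation with SIRPalpha; on the % scale 0 is the no-effect control and ±100 the full control effect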
In short: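 Binding is measured by AlphaScreen proximity: Ni-NTA acceptor beads capture His-CD47, streptavidin donor beads capture biotin-SIRPalpha. Each of three additions (SIRPalpha with compound, CD47, beads) incubates 30 min at room temperature protected from light.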

[10] = target: Parathyroid hormone/parathyroid hormone-related peptide receptor (Homo sapiens) (UniProt Q03431); assay: qHTS for PTHR1 Agonists: Optimization Screen against the NCGC LOPAC library (AID 1347079);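 further: GloSensor cAMP luminescence in HEK-293 GP2 cells expressing human PTHR1 with IBMX; 0% is about no effect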
In short: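 Agonist readout: GloSensor cAMP luminescence, read after 15 min at room temperature. HEK-293-derived GP2 line carries PTHR1; compounds tested as a titration for 1 hr at 37C in presence of IBMX. M-PTH (1-15) served as control.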

[11] = system: Zika virus NS2B-NS3 protease (unlinked); assay: Optimization of GU AMC qHTS for Zika virus inhibitors: Unlinked NS2B-NS3 protease assay (AID 1347151); further: potency means the concentration at half of the fitted maximal effect; nearly all actives have a fitted effect of over 80% in size
In short: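 Noncovalent NS2B hydrophilic domain–NS3 protease complex (25 nM final) in 10 mM Tris-HCl pH 8.0, 0.01% Tween 20; AMC substrate, room temperature 15 min (~20% conversion); fluorescence change normalized, 4-parameter Hill fit.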

[12] = target: Lysine-specific demethylase 5B (Homo sapiens) (UniProt Q9UGL1); assay: Optimization screen for KDM5B Histone Demethylases FDH coupled qHTS against the LOPAC library (AID 1347166); further: 0% is about no effect
In short: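 KDM5BDeltaAP (200nM final) preincubated 10 min with compound, then 12.5uM H3K4Me3, 25uM a-ketoglutarate, ascorbate, Fe(II), NAD+ and FDH added; 50mM HEPES pH 7.5, 0.01% Tween-20. NADH fluorescence (340/450 nm) change over 30 min, room temperature.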

[13] = qHTS to identify inhibitors of the type 1 interferon - major histocompatibility complex class I in skeletal muscle: primary screen against the NCATS LOPAC collection (AID 1347405);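 further: lytic HiBiT luminescence reporting HLA-B protein level; on the % scale 0 is the no-effect control and ±100 the full control effect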
In short: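 Luminescence from HiBiT fused to endogenous HLA-B in CRISPR-engineered human myoblasts served as the read-out. Cells received 4.0 ng/ml IFN-beta plus compound (seven concentrations, 1:4.3 steps, highest 46 uM final) for 24 hrs before lytic detection.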

[14] = qHTS for inhibitors of adenylyl cyclases using a fission yeast platform: a pilot screen against the NCATS LOPAC library (AID 1347410);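 further: plate controls were DMSO vehicle for no effect and DPI positive control for full effect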
In short: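 S. pombe CHP2027 (AC9-GNAS-PDE4D2) carrying PKA-repressed fbp1-GFP, incubated 18 h at 30C in EMM with LOPAC compounds at up to 57 uM. GFP gain-of-signal read by laser scanning cytometry; DMSO negative control.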

[15] = target: Single-stranded DNA cytosine deaminase (Homo sapiens) (UniProt Q9GZX7); assay: Validation qHTS assay for inhibitors of Activation Induced Cytidine Deaminase (AID): AID signal (AID 1347429); further: on the % scale 0 is the no-effect control and ±100 the full control effect
In short: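 Fluorescence at 540 nm excitation and 590 nm emission reports ssDNA cytosine deamination by AID, with UDG in the same well. Compound-treated reactions ran 4 hr at room temperature with DJC20/DJC23 substrate, followed by 30 min NaOH treatment.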

[16] = Primary qHTS for inhibitors of La Crosse Virus (LACV) - induced cell death in SH-SY5Y cells (AID 1508616);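 further: top concentration of the series differs between compounds; 0% = infected DMSO wells and 100% = uninfected DMSO wells; higher means more rescue of cells from virus-induced death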
In short: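 Protection against LACV-induced cell death is scored in SH-SY5Y cells exposed to compounds and virus (0.01 MOI) for 6 days. Data normalized to virus-infected DMSO wells and virus-free DMSO wells.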

[17] = Primary qHTS for small molecule stabilizers of the endoplasmic reticulum resident proteome: Secreted ER Calcium Modulated Protein (SERCaMP) assay (AID 1508630); further: on the % scale 0 is the no-effect control and ±100 the full control effect
In short: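 GLuc-SERCaMP-expressing SH-SY5Y cells, pretreated 16 h with compound, are challenged with thapsigargin to empty ER calcium stores; after 4 h, coelenterazine is added directly to the medium and luminescence is imaged.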

[18] = target: Papain (Carica papaya) (UniProt P00784); assay: Primary qHTS assay for inhibitors of the protease papain (AID 1645873)
[19] = Primary qHTS for inhibitors of nuclear receptor binding SET domain protein 2 (NSD2) in an isogenic RCH-ACV NSD2 p.E1099K mutant (9B) (AID 1645876); further: on the % scale 0 is the no-effect control and ±100 the full control effect; nearly all actives have a fitted effect of over 70% in size
[20] = target: Metallo-beta-lactamase type 2 (Klebsiella pneumoniae) (UniProt C7C422); assay: qHTS to identify inhibitors of the New Delhi Metallo-beta-lactamase (NDM): assay validation screen against the NCATS LOPAC Collection (AID 1794843)
In short: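 Absorbance at 485 nm from nitrocefin turnover (50 uM solution added), read at plateau, gives the read-out. Compounds in DMSO were incubated first with 2 nM final NDM-1 in pH 7.0 HEPES buffer containing 1 uM ZnSO4 and 0.01% Tween20.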

[21] = target: Glutathione peroxidase 1 (Homo sapiens) (UniProt P07203); assay: Primary qHTS Assay for Inhibitors of Recombinant Selenoprotein Glutathione Peroxidase 1 (GPX1) (AID 1845191); further: nearly all actives have a fitted effect of over 65% in size
In short: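 10 nM GPX1 + cpd, 30 min RT; start w/ 1 mM GSH, 0.5 mM cumene hydroperoxide, 0.5 mM NADPH, 100 nM GR, 0.01% BSA; buffer 50 mM Tris-HCl pH 7.5, 2 mM EDTA, 150 mM NaCl; Fl 340/450, 0 & 15 min.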

[22] = target: Phospholipid hydroperoxide glutathione peroxidase GPX4 (Homo sapiens) (UniProt P36969); assay: Primary qHTS Assay for Inhibitors of Recombinant Selenoprotein Glutathione Peroxidase 4 (GPX4) (AID 1845192); details: outcome: dose series up to 50 µM unless noted; further: series mostly up to about 50 µM; on the % scale 0 is the no-effect control and ±100 the full control effect; nearly all actives have a fitted effect of over 65% in size
In short: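 NADPH consumption, followed by fluorescence at 340/450 nm between 0 and 15 min, reports GPX4 activity via coupled glutathione reductase (100 nM). Enzyme 200 nM was pre-exposed to compound 30 min; 0.5 mM cumene hydroperoxide and 1 mM GSH served as substrates.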

[23] = qHTS drug screen for cell cycle checkpoint inhibitors in PARPi-resistant BRCA-mutant ovarian cancer cell lines. (AID 1963452; calls by dose curve); details: PEO1/OlaR viability, CellTiter-Glo luminescence, 96 h, stronger effect = lower value
In short: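 PEO1, PEO4 and PEO1/OlaR ovarian cancer cells, 600 per well, exposed 96 h at 37C to a dilution series. Viability read by CellTiter-Glo luminescence, normalized to DMSO and empty wells; activity summarized as Z-AUC.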

T1 sequence (P35557 whole entry, looked up): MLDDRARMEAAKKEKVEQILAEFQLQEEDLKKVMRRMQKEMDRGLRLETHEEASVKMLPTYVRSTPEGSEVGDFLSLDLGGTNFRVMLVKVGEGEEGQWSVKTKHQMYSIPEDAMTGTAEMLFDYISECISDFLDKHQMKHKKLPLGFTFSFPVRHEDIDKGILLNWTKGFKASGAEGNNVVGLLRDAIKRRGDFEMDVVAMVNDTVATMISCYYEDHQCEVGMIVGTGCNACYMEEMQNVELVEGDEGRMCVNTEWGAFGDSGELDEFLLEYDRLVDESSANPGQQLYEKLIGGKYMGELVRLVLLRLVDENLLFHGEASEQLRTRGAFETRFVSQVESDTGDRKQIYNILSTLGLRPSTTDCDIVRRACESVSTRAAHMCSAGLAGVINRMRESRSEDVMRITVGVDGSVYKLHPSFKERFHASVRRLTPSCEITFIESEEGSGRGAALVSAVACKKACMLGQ
T1 sequence (Q14397 whole entry, looked up): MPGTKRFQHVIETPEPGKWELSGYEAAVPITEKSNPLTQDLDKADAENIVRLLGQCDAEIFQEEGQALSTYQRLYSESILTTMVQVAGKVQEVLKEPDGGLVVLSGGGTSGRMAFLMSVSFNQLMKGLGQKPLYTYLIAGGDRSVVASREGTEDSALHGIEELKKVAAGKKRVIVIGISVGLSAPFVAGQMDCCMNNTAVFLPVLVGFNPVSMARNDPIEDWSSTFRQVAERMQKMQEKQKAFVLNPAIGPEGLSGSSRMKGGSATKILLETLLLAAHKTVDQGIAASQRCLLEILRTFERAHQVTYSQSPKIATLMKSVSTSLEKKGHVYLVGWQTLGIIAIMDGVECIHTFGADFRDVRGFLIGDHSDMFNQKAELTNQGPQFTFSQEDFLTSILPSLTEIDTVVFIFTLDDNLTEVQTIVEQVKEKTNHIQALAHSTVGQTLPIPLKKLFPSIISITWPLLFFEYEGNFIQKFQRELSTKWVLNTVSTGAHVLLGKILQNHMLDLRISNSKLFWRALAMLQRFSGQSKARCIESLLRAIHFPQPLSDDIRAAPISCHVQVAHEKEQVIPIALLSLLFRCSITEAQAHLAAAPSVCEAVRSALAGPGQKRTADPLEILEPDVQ
Chain of Glutathione peroxidase 1 (Homo sapiens) (P07203 whole entry, looked up): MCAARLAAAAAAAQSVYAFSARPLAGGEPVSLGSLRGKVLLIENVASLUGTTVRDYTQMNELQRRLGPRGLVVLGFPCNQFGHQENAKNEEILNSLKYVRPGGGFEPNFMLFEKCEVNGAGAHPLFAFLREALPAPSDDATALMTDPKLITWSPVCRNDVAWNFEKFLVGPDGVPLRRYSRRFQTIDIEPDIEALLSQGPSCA
T2 sequence (P78324 whole entry, looked up): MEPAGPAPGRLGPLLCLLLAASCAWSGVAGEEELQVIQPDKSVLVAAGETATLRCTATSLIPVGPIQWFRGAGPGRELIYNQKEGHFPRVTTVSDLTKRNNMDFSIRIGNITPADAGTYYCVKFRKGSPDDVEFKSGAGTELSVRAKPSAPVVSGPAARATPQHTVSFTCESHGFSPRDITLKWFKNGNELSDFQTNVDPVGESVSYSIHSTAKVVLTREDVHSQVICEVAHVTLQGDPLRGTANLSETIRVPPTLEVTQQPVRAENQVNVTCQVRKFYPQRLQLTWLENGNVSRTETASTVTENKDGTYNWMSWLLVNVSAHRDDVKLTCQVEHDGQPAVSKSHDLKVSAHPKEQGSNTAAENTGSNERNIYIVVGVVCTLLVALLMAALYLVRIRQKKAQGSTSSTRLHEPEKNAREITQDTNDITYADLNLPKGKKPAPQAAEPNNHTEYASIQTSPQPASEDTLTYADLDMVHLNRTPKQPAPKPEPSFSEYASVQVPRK
T2 sequence (Q08722 whole entry, looked up): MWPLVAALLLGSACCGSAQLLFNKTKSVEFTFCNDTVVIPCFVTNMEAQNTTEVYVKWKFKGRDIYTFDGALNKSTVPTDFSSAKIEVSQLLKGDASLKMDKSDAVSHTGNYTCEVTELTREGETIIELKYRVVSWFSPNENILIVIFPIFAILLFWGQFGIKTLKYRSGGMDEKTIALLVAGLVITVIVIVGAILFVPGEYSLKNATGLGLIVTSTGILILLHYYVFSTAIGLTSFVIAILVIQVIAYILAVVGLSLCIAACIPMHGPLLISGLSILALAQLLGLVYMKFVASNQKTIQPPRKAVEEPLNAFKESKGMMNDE
Chain of Phospholipid hydroperoxide glutathione peroxidase GPX4 (Homo sapiens) (P36969 whole entry, looked up): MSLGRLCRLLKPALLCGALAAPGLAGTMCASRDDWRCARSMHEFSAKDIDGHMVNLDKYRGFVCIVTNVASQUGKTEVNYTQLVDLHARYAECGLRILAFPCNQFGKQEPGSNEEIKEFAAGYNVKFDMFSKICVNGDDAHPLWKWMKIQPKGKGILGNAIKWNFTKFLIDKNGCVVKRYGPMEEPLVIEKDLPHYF
Chain of Papain (Carica papaya) (P00784 whole entry, looked up, the tested form may be a part): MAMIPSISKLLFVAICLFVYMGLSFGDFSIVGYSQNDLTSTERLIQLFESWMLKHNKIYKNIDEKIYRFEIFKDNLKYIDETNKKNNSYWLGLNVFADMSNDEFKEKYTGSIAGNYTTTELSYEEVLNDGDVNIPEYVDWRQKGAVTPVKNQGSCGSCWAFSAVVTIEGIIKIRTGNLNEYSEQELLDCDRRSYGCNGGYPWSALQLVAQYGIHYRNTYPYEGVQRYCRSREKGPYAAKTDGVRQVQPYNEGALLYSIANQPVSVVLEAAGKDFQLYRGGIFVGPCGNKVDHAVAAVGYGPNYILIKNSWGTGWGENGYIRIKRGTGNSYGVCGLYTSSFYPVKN
Chain of Parathyroid hormone/parathyroid hormone-related peptide receptor (Homo sapiens) (Q03431 whole entry, looked up): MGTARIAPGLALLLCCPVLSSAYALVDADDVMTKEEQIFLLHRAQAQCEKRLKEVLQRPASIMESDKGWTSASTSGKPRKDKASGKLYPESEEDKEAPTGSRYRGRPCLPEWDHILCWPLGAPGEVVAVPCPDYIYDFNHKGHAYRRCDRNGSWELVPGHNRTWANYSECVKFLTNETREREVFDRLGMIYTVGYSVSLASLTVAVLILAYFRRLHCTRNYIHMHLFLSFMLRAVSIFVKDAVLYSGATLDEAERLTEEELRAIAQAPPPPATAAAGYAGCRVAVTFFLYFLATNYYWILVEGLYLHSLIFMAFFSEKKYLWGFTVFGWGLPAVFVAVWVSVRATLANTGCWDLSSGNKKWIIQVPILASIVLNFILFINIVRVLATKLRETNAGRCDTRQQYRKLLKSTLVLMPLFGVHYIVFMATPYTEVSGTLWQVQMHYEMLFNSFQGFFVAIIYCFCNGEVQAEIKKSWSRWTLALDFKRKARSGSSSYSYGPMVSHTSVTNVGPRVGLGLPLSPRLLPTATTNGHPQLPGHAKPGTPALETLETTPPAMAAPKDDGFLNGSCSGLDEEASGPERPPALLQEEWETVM
Chain of Atrial natriuretic peptide receptor 1 (Homo sapiens) (P16066 whole entry, looked up): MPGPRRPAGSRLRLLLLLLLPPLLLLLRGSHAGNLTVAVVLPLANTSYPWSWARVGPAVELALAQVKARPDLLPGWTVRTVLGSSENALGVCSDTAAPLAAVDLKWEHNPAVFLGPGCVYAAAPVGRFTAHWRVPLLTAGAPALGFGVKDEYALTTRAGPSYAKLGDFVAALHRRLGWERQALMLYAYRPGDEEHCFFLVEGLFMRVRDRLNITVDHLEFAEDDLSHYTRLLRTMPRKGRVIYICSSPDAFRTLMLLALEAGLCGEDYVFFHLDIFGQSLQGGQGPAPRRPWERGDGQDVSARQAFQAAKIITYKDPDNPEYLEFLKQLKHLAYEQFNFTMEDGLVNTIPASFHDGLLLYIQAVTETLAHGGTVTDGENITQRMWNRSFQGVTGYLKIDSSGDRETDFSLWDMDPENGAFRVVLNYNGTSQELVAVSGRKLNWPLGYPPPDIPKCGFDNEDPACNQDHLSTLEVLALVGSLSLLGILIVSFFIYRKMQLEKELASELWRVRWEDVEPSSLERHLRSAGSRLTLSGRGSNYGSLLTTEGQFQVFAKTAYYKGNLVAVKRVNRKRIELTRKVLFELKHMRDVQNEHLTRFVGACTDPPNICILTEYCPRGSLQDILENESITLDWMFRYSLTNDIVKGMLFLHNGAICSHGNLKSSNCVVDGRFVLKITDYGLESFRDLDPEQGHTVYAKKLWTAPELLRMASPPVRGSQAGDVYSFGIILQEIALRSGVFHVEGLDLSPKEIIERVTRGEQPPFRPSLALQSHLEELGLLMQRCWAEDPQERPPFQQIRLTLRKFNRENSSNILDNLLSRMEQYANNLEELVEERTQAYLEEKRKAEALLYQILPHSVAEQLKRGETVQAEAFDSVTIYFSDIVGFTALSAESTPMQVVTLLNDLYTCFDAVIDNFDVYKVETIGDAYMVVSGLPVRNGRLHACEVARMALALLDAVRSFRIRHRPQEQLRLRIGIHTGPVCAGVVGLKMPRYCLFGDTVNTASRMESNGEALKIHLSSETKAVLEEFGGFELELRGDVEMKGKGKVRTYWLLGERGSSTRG
Chain of Single-stranded DNA cytosine deaminase (Homo sapiens) (Q9GZX7 whole entry, looked up): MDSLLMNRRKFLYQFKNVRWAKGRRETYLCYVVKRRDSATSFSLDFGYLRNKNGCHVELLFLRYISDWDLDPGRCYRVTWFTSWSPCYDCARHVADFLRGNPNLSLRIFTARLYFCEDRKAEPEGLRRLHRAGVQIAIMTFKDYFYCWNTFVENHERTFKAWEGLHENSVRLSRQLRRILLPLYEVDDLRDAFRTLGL
Chain of Metallo-beta-lactamase type 2 (Klebsiella pneumoniae) (C7C422 whole entry, looked up): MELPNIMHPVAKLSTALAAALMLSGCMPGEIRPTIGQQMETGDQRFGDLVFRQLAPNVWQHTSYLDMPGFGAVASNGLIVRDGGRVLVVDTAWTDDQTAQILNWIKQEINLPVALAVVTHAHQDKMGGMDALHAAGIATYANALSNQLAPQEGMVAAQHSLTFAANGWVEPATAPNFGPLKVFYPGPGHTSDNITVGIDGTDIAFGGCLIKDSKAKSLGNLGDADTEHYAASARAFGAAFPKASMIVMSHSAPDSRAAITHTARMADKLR

CCc1ccc(/C=C2/SC(=S)NC2=O)cc1
inactive: Potency [1] | outcome [2] | outcome [3] | outcome [4] | Potency [5] | Potency [6] | outcome [7] | outcome [8] | Potency [9] | outcome [10] | outcome [12] | Potency [13] | outcome [14] | Potency [15] | outcome [16] | Potency [17] | Potency [18] | Potency [19] | Potency [20] | Potency [21] | Potency [22] | Z-AUC [23] 0.0868
active: Potency [11] 23.8 µM
0.677: Z-AUC ([23]; measured here: PEO1 parental Z-AUC)
0.763: Z-AUC ([23]; measured here: PEO4 Z-AUC)
